# How the values were obtained:
# Details in all cases: concentration: 1 μM, replicates: in singlicate; n = 1
# [1] = tested on: PAK3
# [2] = tested on: PAK4
# [3] = tested on: PAK6
# [4] = tested on: PAK7
# [5] = tested on: T1, PCTK1
# T1 construct: gene CDK16
# [6] = tested on: T2, PCTK2
# T2 construct: gene CDK17
# [7] = tested on: T3, PCTK3
# T3 construct: gene CDK18
# [8] = tested on: PDGFRA
# [9] = tested on: PDGFRB
# [10] = tested on: PDPK1
# [11] = tested on: PFTAIRE2
# [12] = tested on: T4, PFTK1
# T4 construct: gene CDK14
# [13] = tested on: PHKG1
# [14] = tested on: PHKG2
# [15] = tested on: PIK3C2B
# [16] = tested on: PIK3C2G
# [17] = tested on: PIK3CA
# [18] = tested on: PIK3CB
# [19] = tested on: PIK3CD
# [20] = tested on: PIK3CG
# 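Note: KINOMEscan kinase panel screen.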
SMILES,%Inh [1],%Inh [2],%Inh [3],%Inh [4],%Inh [5],%Inh [6],%Inh [7],%Inh [8],%Inh [9],%Inh [10],%Inh [11],%Inh [12],%Inh [13],%Inh [14],%Inh [15],%Inh [16],%Inh [17],%Inh [18],%Inh [19],%Inh [20]
Cc1c(Cn2c3ccccc3n3c(=O)cc(N4CCOCC4)nc23)cccc1C(F)(F)F [GSK2306394],23%,0%,0%,0%,0%,0%,5%,11%,25%,0%,14%,21%,12%,18%,9%,3%,1%,98.4%,52%,0%
Cc1ccccc1Cn1ccn2c(=O)cc(N3CCOCC3)nc12 [GSK2269905],0%,0%,0%,0%,1%,0%,0%,0%,13%,0%,0%,12%,0%,0%,0%,0%,0%,99.9%,57%,0%
CNCc1ccc2nc(NC(=O)c3ccc(C(C)(C)C)cc3)cn2c1,4%,4%,0%,0%,41%,3%,0%,73%,74%,3%,6%,0%,5%,0%,91.5%,0%,89%,16%,22%,40%
O=C(Nc1n[nH]c2cc(-c3ccsc3)ccc12)C1CC1 [SB-732932],0%,22%,7%,0%,13%,31%,8%,57%,80%,0%,13%,5%,21%,0%,14%,0%,3%,8%,0%,6%
O=C(Nc1n[nH]c2nc(-c3cccs3)c(Br)cc12)C1CC1 [SB-735297],0%,0%,3%,0%,28%,40%,6%,0%,43%,0%,18%,14%,0%,0%,0%,0%,0%,22%,0%,10%
CC[C@@H]1CO[C@H](C(=O)Nc2ccccc2)CN1c1cc(-c2ccc3c(N)n[nH]c3c2)nc(NC)n1 [GSK2376236],0%,0%,3%,7%,3%,11%,0%,0%,20%,94.6%,23%,28%,0%,11%,0%,0%,0%,0%,0%,6%
COc1ccc(Nc2nccc(NCCNC(=O)Nc3cc(C)ccc3C)n2)cc1 [GSK1379899],22%,0%,0%,0%,2%,0%,2%,0%,5%,0%,9%,32%,0%,0%,90%,0%,86%,0%,0%,68%
CN1c2ccc(-c3ccc(C(N)=O)cc3)cc2-c2[nH]ncc2S1(=O)=O,0%,5%,0%,0%,0%,0%,0%,0%,0%,21%,0%,0%,0%,14%,0%,0%,0%,0%,0%,0%
Cc1cccc2c(-c3ccncn3)c(-c3ccc(F)cc3)nn12 [GW515532],29%,0%,0%,3%,0%,0%,0%,0%,10%,17%,9%,8%,0%,0%,0%,0%,0%,0%,5%,0%
O=C1NC(=O)C(c2ccc(Cl)cc2)=C1Nc1ccc(O)cc1 [SB-340867],0%,0%,0%,0%,0%,4%,0%,0%,0%,17%,13%,0%,0%,0%,0%,0%,0%,0%,0%,17%
c1ccc(-c2ccnc3[nH]ccc23)cc1 [SB-693578],0%,0%,4%,4%,7%,0%,24%,0%,0%,0%,9%,9%,0%,0%,0%,0%,0%,0%,0%,0%
Cc1nccc(-c2c(-c3ccc(F)cc3)ncn2CCCN2CCOCC2)n1.Cl [SB-282975],0%,0%,0%,0%,1%,3%,10%,0%,0%,29%,24%,2%,33%,89%,0%,22%,0%,20%,49%,0%
Fc1ccc(-c2nn3cccc(F)c3c2-c2ccncc2)cc1 [GW475620],20%,0%,0%,0%,6%,0%,0%,0%,3%,0%,0%,20%,0%,0%,0%,15%,0%,0%,25%,0%
COc1ccc2cc(-c3nc(-c4ccccc4C(C)C)[nH]c3-c3ccncc3)ccc2c1 [SB-660566],30%,0%,0%,0%,51%,0%,2%,0%,7%,0%,12%,17%,0%,0%,0%,0%,0%,0%,0%,0%
CCn1c(-c2c(N)noc2C)nc2cnccc21 [SB-737856],3%,0%,0%,0%,0%,0%,44%,0%,0%,2%,15%,33%,0%,0%,1%,0%,0%,100%,3%,0%
Cn1cnc2c(N)ncnc21 [SKF-97623],0%,0%,0%,0%,0%,0%,0%,100%,0%,0%,0%,0%,0%,0%,0%,0%,0%,0%,0%,4%
CS(=O)(=O)Cc1ccc(Nc2nccc(-c3c(-c4cccc(NC(=O)C5CCCCC5)c4)nn4ncccc34)n2)cc1 [GSK350559],0%,13%,19%,2%,20%,0%,12%,53%,93.9%,1%,0%,18%,4%,9%,0%,27%,12%,4%,0%,4%
CNc1nc(-c2ccc3c(N)n[nH]c3c2)cc(N2C[C@@H](C(=O)Nc3ccccc3)CC[C@H]2C)n1 [GSK2298859],0%,0%,2%,20%,2%,0%,9%,0%,10%,83%,3%,17%,0%,15%,0%,0%,0%,0%,0%,0%
Cc1cnc(N)c(/C=C/c2cncc(C(=O)NCCc3ccc(Cl)cc3Cl)c2)c1.Cl [GSK190937],0%,0%,0%,7%,1%,0%,0%,96.4%,98.8%,0%,0%,9%,0%,19%,0%,2%,0%,1%,0%,4%
CCn1c(-c2ccccc2)nc2cnccc21 [SB-733416],14%,0%,0%,0%,4%,0%,0%,0%,16%,0%,0%,27%,0%,0%,0%,0%,0%,0%,13%,0%
COc1ccc(-c2coc3ccc(-c4nnc(C)o4)cc23)cc1,0%,5%,6%,5%,56%,0%,11%,0%,0%,33%,0%,9%,0%,20%,0%,21%,0%,0%,0%,12%

# Source: paper PMC5540273 (PLoS ONE, 2017)
